Measurements published in PubChem BioAssay AID1566 (Sanford-Burnham Center for Chemical Genomics, 2009).
Out of some 290,000 compounds screened, about 1,800 (0.62%) were called active. This excerpt belongs to a sample that is enriched for actives. Values without a mark were called inactive. Rule as the data show it: active = inhibition above about 50%; inactive = the rest. Peptide text beside a SMILES is read from it. * marks the point of attachment. OBn = c1ccc(CO*)cc1

Assay: inhibition of NOD2-driven NF-kB reporter – cell-based, luminescence, uHTS, HEK293 (AID 1566)
Conditions: HEK293 NOD2/NF-kB luciferase reporter, at 4 µM, hits give high values
Work on `CC1(C)Cc2c(c(-c3ccco3)nc3sc4c(NCCO)ncnc4c23)CO1` yielded an inhibition of 16.6%.
Work on `COc1ccccc1NC(=O)CSC1=NC(=O)C(Cc2ccccc2)C(=O)N1` (stereo not given) yielded an inhibition of -3%.
For `Cc1cc(C)c2c(N)c(C(=O)Nc3ncc(C)s3)sc2n1`, the inhibition was 62% (active).
With `O=Nc1c2cc(-c3ccccc3)[nH]nc-2c2ccccc12` the inhibition was -167%.
Molecule `Nc1ccc2c(c1)OC1(CCCCC1)O2` has an inhibition of 13.4%.
`COc1ccc(C2C(C(=O)c3ccco3)=C(O)C(=O)N2CCCn2ccnc2)c(OC)c1` (stereo not given) gave an inhibition of -6.9%.
With `O=S(=O)(Nc1cccc(S(=O)(=O)N2CCCCCC2)c1)c1ccccc1` the inhibition was 16.1%.
Work on `O=C(O)c1cccc(NC(=O)c2cccc(S(=O)(=O)N3CCc4ccccc43)c2)c1` yielded an inhibition of -26.3%.
Molecule `CCOC(=O)C1CCN(S(=O)(=O)c2cc(C(=O)OC)n(C)c2)CC1` has an inhibition of 18.2%.
`COc1ccc(N2C(=O)c3ccccc3NC23CCC(C)CC3)cc1` (stereo not given) gave an inhibition of -58.1%.
Molecule `CC(=O)NC1=C(NC2CCS(=O)(=O)C2)C(=O)c2ccccc2C1=O` (stereo not given) has an inhibition of 5.3%.
Work on `COc1ccc(S(=O)(=O)Nc2ccc3c(c2)OCCO3)cc1OC` yielded an inhibition of 4%.
Molecule `COc1ccccc1OCCCOc1ccc(/C=C2\SC(=O)NC2=O)cc1OC` has an inhibition of 32%.
In the case of `O=C(CN1C(=O)c2ccccc2S1(=O)=O)c1ccccc1`, the inhibition is reported as 52.5% (active).
For `CCn1c(=O)c(=O)[nH]c2cc(C(=O)NC(C)c3ccc(S(N)(=O)=O)cc3)ccc21` (stereo not given), the inhibition was -19.7%.
Molecule `COc1ccc(/C=C/C(=O)Nc2ccccc2C(F)(F)F)cc1` has an inhibition of -25.4%.
`Cc1ccc(S(=O)(=O)CNC(=O)c2ccccc2)cc1` gave an inhibition of 1.3%.
In the case of `COc1cc(C(=O)Nc2scc(-c3ccccc3)c2C(=O)O)cc(OC)c1OC`, the inhibition is reported as 13.6%.
In the case of `COc1ccc(N=Cc2cc(Cc3ccccc3Cl)cc([N+](=O)[O-])c2O)cc1OC`, the inhibition is reported as -10.2%.
Work on `COc1ccc(OC)c(NC(=O)c2cc3n(n2)C(C(F)(F)F)CC(c2ccc4c(c2)OCO4)N3)c1` (stereo not given) yielded an inhibition of 35.2%.
`O=[N+]([O-])c1cccc(-c2cc(C(F)(F)F)n3nc(-c4ccccc4)cc3n2)c1` gave an inhibition of 26.1%.
For `O=C(O)c1ccc(N/N=C/c2ccc3c(c2)OCO3)cc1`, the inhibition was 66.8% (active).
With `COc1cc(/C=C2/CC/C(=C/c3ccc(O)c(OC)c3)C2=O)ccc1O` the inhibition was -69.1%.
Molecule `Cc1ccc(OCC(=O)Nc2ccc(O)c(C(=O)O)c2)cc1C` has an inhibition of 1.5%.
`COc1ccc(-c2nc3c(c(SCC(=O)N4CCOCC4)n2)Cc2c(CO)cnc(C)c2O3)cc1` showed an inhibition of 32%.
In the case of `COc1ccc(Br)cc1/C=N/NC(=O)c1ccc(COc2ccc3c(c2)CCC3)o1`, the inhibition is reported as -48.8%.
`COc1ccc(-n2ncc3c(N4CCC(C)CC4)ncnc32)cc1` gave an inhibition of -97.6%.
Work on `COc1ccc(C(=O)NNC(=O)C(=O)Nc2ccc(C)c(Cl)c2)cc1` yielded an inhibition of 1.2%.
In the case of `Cc1c(CC(=O)N[C@@H](CCCNC(N)=O)C(=O)O)c(=O)oc2cc3oc4c(c3cc12)CCCC4`, the inhibition is reported as 14.7%.
Molecule `C[C@@H]1C(=O)O[C@H]2[C@H]1CC[C@@]1(C)C(=O)C=C[C@@](C)(O)[C@H]21` has an inhibition of 1.1%.
Work on `NC(=O)CN1CCN(CCN2C(=O)c3cccc4cccc(c34)C2=O)CC1` yielded an inhibition of 1.7%.
With `COc1ccc(-c2cc(-c3ccc(Cl)cc3)c(C#N)c(SCC(=O)O)n2)cc1` the inhibition was 62.5% (active).
Molecule `Cc1cccc(/C=N\NC(=O)c2ccccc2-n2cccc2)c1` has an inhibition of -1.5%.
With `CCN1CCN(C2=C(NS(=O)(=O)c3ccccc3)C(=O)c3ccccc3C2=O)CC1` the inhibition was 18.2%.
For `Cc1cc(C2=NNC(=NC3CC3)SC2)c(C)n1-c1ccccc1F`, the inhibition was 88.9% (active).
In the case of `CC(C)CC(=O)Nc1cccc(C(C)O)c1` (stereo not given), the inhibition is reported as -0.6%.
`COc1ccccc1C1(O)C(=O)Nc2ccccc21` (stereo not given) showed an inhibition of 24.1%.
`COC(=O)CCn1nnc(-c2ccc(C)cc2)n1` showed an inhibition of -23.2%.
`C=CCn1c(C)cc(C2=NNC(=NCc3ccccc3)SC2)c1C` showed an inhibition of -78%.
For `CC(=O)NCC(=O)N[C@@H](CC(=O)OCc1ccccc1)C(=O)OCc1ccccc1` (Ac-Gly-Asp(OBn)-OBn), the inhibition was 15.4%.
`CCC1(CC)NC(=O)N(CC(=O)NC(=O)NCc2ccccc2)C1=O` gave an inhibition of -0.6%.
Work on `CCCC(=O)N1CCN(c2ccc([N+](=O)[O-])cc2Cl)CC1` yielded an inhibition of -6.8%.
`COc1nc(OC)nc(Oc2ccc(Cl)cc2[N+](=O)[O-])n1` showed an inhibition of 10.1%.
With `CCc1ccc(OCC(=O)NC(=S)Nc2ccc(C(C)=O)cc2)c(Br)c1` the inhibition was 41.8%.
With `O=c1oc2ccccc2cc1-c1cn(-c2ccccc2)c(=S)[nH]1` the inhibition was 80.6% (active).
`CC(CCc1ccco1)N(C)S(=O)(=O)c1csc(C(N)=O)c1` (stereo not given) showed an inhibition of 15%.
In the case of `CCCCOC(=O)C1=C(C)NC(=O)NC1c1ccc([N+](=O)[O-])s1` (stereo not given), the inhibition is reported as 17.4%.
Work on `CCN(Cc1ccccc1)C(=O)Cn1c(=O)n(CCC(=O)N2CCCCC2)c(=O)c2sccc21` yielded an inhibition of 1.5%.
In the case of `O=S(=O)(c1ccc(NCc2ccc(F)cc2)nc1)N1CCCC1`, the inhibition is reported as 12.4%.
With `COc1ccc(-c2nn(-c3ccccc3)cc2/C=N/N2C(=O)CSC2=S)cc1` the inhibition was 51.5% (active).
`C/C(=N/NC(=O)Cc1c(C)[nH][nH]c1=O)c1ccc(O)cc1` showed an inhibition of -3%.
For `COC(=O)C1(Cc2cc(-c3cccnc3)no2)CCN(C(=O)OC(C)(C)C)CC1`, the inhibition was 15.6%.
`COc1ccc(OCC(=O)N/N=C/c2ccc(N(C)C)cc2)cc1` gave an inhibition of -12.2%.
Molecule `O=C1OC(c2ccccc2)c2ccccc21` (stereo not given) has an inhibition of -11.5%.
`CC1CCc2c(sc(NC(=O)c3ccco3)c2C(=O)O)C1` (stereo not given) gave an inhibition of 36.1%.
`CCc1ccc(NC(=O)CC2C(=O)N(c3ccc(C)cc3)C(=O)N2C2CC2)cc1` (stereo not given) gave an inhibition of -17.1%.
Work on `O=C(COC(=O)c1cccnc1Cl)c1ccc(Cl)cc1Cl` yielded an inhibition of 9.1%.
`Cc1ccccc1-c1cn(-c2ccccc2)c(=S)[nH]1` showed an inhibition of -47.3%.
`O=C(COc1ccccc1)Nc1ccccc1NS(=O)(=O)c1cccs1` gave an inhibition of 11.6%.
With `COc1cc(CC(=O)Nc2ccc3c(c2)CCC3)cc(OC)c1OC` the inhibition was 24.2%.
Work on `Cc1csc2c(N3CCN(C(=O)Nc4ccccc4)CC3)ncnc12` yielded an inhibition of 34.1%.
In the case of `CC(C)=CCOc1ccc2c(C)c(CC(=O)N3C[C@H]4C[C@@H](C3)c3cccc(=O)n3C4)c(=O)oc2c1C`, the inhibition is reported as 15.8%.
For `CCCCc1oc2ccccc2c1C(=O)c1cc(I)c(OCCN(CC)CC)c(I)c1`, the inhibition was 14.9%.
In the case of `O=C(Nc1ccc(N2CCCCCC2)cc1)c1ccccc1Cl`, the inhibition is reported as -104%.
With `Cc1oc(-c2ccc3c(c2)OCCO3)cc1C(=O)O` the inhibition was 79% (active).
`COc1ccc(C2NC(=S)NC(C)=C2C(=O)c2ccccc2)cc1OC` (stereo not given) gave an inhibition of 3.4%.
With `CCOc1ccc(N(C)c2ccc(/C=C3/SC(=S)NC3=O)cc2)cc1` the inhibition was -2.9%.
`COc1ccc(CN(C)S(=O)(=O)c2nnc(NC(=O)c3cccc(F)c3)s2)cc1OC` showed an inhibition of 44.4%.
In the case of `CCN1C(=O)/C(=C/c2ccc(OCc3ccc(C(=O)O)cc3)c(Cl)c2)NC1=S`, the inhibition is reported as 57.5% (active).
In the case of `C/C(=N\Nc1ccc(C)c(Cl)c1)c1ccncc1`, the inhibition is reported as -32.8%.
`COc1ccccc1CN1CCNC(=O)C1CC(=O)NCCCN1CCCC1=O` (stereo not given) gave an inhibition of -4.3%.
`O=C(Nc1ccc2c(c1)OC1(CCCC1)O2)C1CC1` showed an inhibition of -19.4%.
For `O=C(O)c1ccccc1C(=O)Nc1ccc(Oc2cccc3ccccc23)cc1`, the inhibition was 61.3% (active).
In the case of `COc1ccc(-c2csc(/C(C#N)=C\c3ccc(O)c([N+](=O)[O-])c3)n2)cc1OC`, the inhibition is reported as -7.4%.
With `Cc1cc(C2=NNC(=NC3CCCCC3)SC2)c(C)n1-c1c(C)n(C)n(-c2ccccc2)c1=O` the inhibition was 2%.
`O=c1[nH]c(C2CCN(S(=O)(=O)Cc3ccccc3)CC2)nc2c1nnn2Cc1ccccc1` gave an inhibition of 5%.
In the case of `O=C(Nc1nc2ccc(F)cc2s1)c1ccccn1`, the inhibition is reported as 82.1% (active).
`O=C(NCc1ccccc1F)C1CCCN1C(=O)Nc1cccc(F)c1` (stereo not given) gave an inhibition of -1.7%.
`CCc1oc2ccccc2c1C(=O)CCN1CCCCC1` showed an inhibition of 3.9%.
Molecule `Cc1ccc2oc(/N=C(\N)NC(=O)C3CC3)nc2c1` has an inhibition of 5.6%.
For `C[C@]12CCC3C(CC[C@H]4CC(O)CC[C@]34C)C1CC/C2=N/NC(=O)c1ccncc1` (stereo not given in full), the inhibition was -5.7%.
`CCOC(=O)c1ccc(CC(=O)c2ccc(O)c(O)c2O)o1` showed an inhibition of 8.3%.
Molecule `CCCCN1C=CC(=C2N=c3cccc([N+](=O)[O-])c3=N2)C=C1` has an inhibition of 7.8%.
For `COCc1cc(C)nc(SCC(=O)Nc2ccc(N3CCOCC3)cc2)c1C#N`, the inhibition was 5%.
For `O=C(c1ccc(Cn2c(=O)[nH]c3ccccc3c2=O)cc1)N1CCN(c2ccccn2)CC1`, the inhibition was 15.4%.
In the case of `Cc1nc2sc(-c3ccccc3)cc2c(=O)n1N`, the inhibition is reported as -41.2%.
For `Cc1cc(C)n(C(C)CC(=O)N2CCc3ccccc32)n1` (stereo not given), the inhibition was 14.5%.
`CCCCCCCC(=O)NC(Nc1ccc(S(N)(=O)=O)cc1)C(Cl)(Cl)Cl` (stereo not given) gave an inhibition of 22.9%.
Work on `CC(C)N=c1scc(-c2cccs2)n1/N=C/c1ccc(O)c(O)c1O` yielded an inhibition of -1.3%.
With `COc1ccccc1N1C(=O)c2ccc(C(=O)Nc3ccccc3O)cc2C1=O` the inhibition was -3.6%.
Molecule `CCn1cc(CNC(=O)c2ccc3nc(Cc4ccccc4F)oc3c2)cn1` has an inhibition of 24.7%.
`CCOc1ccccc1/C=N/Nc1ccccc1[N+](=O)[O-]` gave an inhibition of -58%.
Work on `Cc1oc(-c2ccc(Cl)cc2)nc1CN1CCCC(C(=O)N2CCOCC2)C1` (stereo not given) yielded an inhibition of 10.7%.
`CCOc1ccccc1C(=O)NC(C(=O)NCc1ccccc1OC)C(C)C` (stereo not given) showed an inhibition of 2.5%.
For `CC1Cc2ccccc2N1c1ncnc2c1nnn2Cc1ccccc1` (stereo not given), the inhibition was 9.3%.
For `COc1cccc(OCC(=O)Nc2ccncc2)c1`, the inhibition was 19.9%.
`CN(C)Cc1c(O)ccc2c(-c3ccccc3)cc(=O)oc12` showed an inhibition of 1.4%.
In the case of `CCN(CC)c1ccc(/C=N/NC(=O)CNC(=O)C2COc3ccccc3O2)c(O)c1` (stereo not given), the inhibition is reported as 69.1% (active).
Molecule `O=C(CSc1nnc(CNC(=O)c2ccco2)o1)Nc1ccc(OC(F)(F)F)cc1` has an inhibition of 9.8%.
In the case of `O=C(Nc1cccc2ccccc12)C1CCN(C(=O)NCc2ccccc2)CC1`, the inhibition is reported as -12.5%.
